Measurements from PubChem BioAssay.
Unmarked numbers belong to inactive results.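 How the source made its calls: active means z-score of at least 1.8 in each of two replicates, scored against plate mean and spread of sample wells; inactive means the rest.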

Assay: viability rescue of complex I mutant cybrids, primary screen, cell-based, galactose medium, ATP luminescence (AID 1645843);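 further: positive z means more ATP and so rescue of galactose-driven cybrid death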
Details: complex I mutant cybrid cells, 72 h, active compounds read high

Question: Which z-score does the source give for `CN(CCc1ccccn1)C(=O)c1ccc2sc(N)nc2c1` here?
Answer: Its z-score is -0.435.

Question: Which z-score does the source give for `COc1ccc(C=CC(=O)O)cc1O` here?
Answer: The z-score was 0.285.

Question: For `Cc1cc(=O)oc2cc(OC3OC(CO)C(O)C(O)C3O)ccc12` (stereo not given), which z-score is on record?
Answer: The z-score was 0.72.

Question: For `CCn1ccnc1CN(C)C(=O)c1cc(-c2cnc(N)nc2)nc2c(C)cccc12`, which z-score is on record?
Answer: Its z-score is 1.16.

Question: For `CC(C)C(NC(=O)Cc1c[nH]c2ccccc12)C(=O)O` (stereo not given), which z-score is on record?
Answer: Its z-score is 0.47.
